The nature of test [1]: compound effects on lung adenocarcinoma cell viability – A549, calcein-AM fluorescence, 48 h, basal, profiling panel (AID 1162). Note: test concentration not given here. The following applies: higher = more signal.
A short description of test [2]: compound effects on differentiated 3T3-L1 adipocyte viability – cell-based, 3T3-L1 adipocytes, calcein-AM fluorescence, 48 h, basal, profiling panel (AID 1163). Note: test concentration not given here. The following applies: 3T3-L1 adipocytes viability, higher = more signal.
The nature of test [3]: compound effects on hepatocellular carcinoma cell viability – HepG2, calcein-AM fluorescence, 48 h, basal, profiling panel (AID 1164). Note: test concentration not given here. The following applies: higher = more signal.
Test [4] in a line: compound effects on multiple myeloma cell viability – MM1S, calcein-AM fluorescence, 48 h, basal, profiling panel (AID 1165). Note: test concentration not given here. Conditions: higher = more signal.
Test [5] is described as follows: calcein-AM signal in unstimulated myeloma cells – cell-based, calcein-AM fluorescence, 48 h, PK04 Diversity Set, profiling panel (AID 1166).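 Note: cells grown under basal conditions without added stimulus; test concentration not given here.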 The following applies: RPMI8226 myeloma viability, higher = more signal.
Test [6] in a line: JC-1 mitochondrial signal, unstimulated HepG2 cells – cell-based, JC-1 fluorescence, 24 h, 100 nL compound, profiling panel (AID 1167). Note: test concentration not given here. Conditions: HepG2 mitochondrial potential, higher = more signal.
The nature of test [7]: JC-1 mitochondrial signal, unstimulated adipocytes – cell-based, JC-1 fluorescence, 3T3-L1 adipocytes, 24 h, 100 nL compound, profiling panel (AID 1168). Note: test concentration not given here. The following applies: JC-1 mitochondrial fluorescence, higher = more signal, called active from +8 up or from −8 down.
Test [8] is described as follows: JC-1 mitochondrial signal, unstimulated myeloma cells – cell-based, JC-1 fluorescence, RPMI8226, 24 h, 100 nL compound, profiling panel (AID 1169). Note: test concentration not given here. The following applies: JC-1 mitochondrial potential fluorescence, higher = more signal.
Test [9] in a line: JC-1 mitochondrial signal, unstimulated MM1S myeloma – cell-based, JC-1 fluorescence, 24 h, 100 nL compound, profiling panel (AID 1170). Note: test concentration not given here. Conditions: MM1S mitochondrial potential, higher = more signal.
The nature of test [10]: resazurin metabolic signal in A549 cells – cell-based, resazurin fluorescence, 24 h, PK04 Diversity Set, profiling panel (AID 1171). Note: test concentration not given here. Conditions: A549 viability, higher = more signal, called active from +8 up or from −8 down.
A short description of test [11]: resazurin metabolic signal in HepG2 cells – cell-based, resazurin fluorescence, 24 h, PK04 Diversity Set, profiling panel (AID 1172). Note: test concentration not given here. Conditions: HepG2 viability, higher = more signal. (Resazurin is reduced to fluorescent resorufin, in cell work by metabolically active cells.)
The nature of test [12]: budding yeast growth changes without added modifier – OD600, strain BY4716, 24 h, basal condition, primary screen (AID 1173). Conditions: S. cerevisiae BY4716 growth, OD600, 24 h; higher = more signal, called active from +8 up or from −8 down.
Test [13] in a line: viability profiling in MM1S myeloma cells – cell-based, resazurin fluorescence, basal, 24 h, PK04 Diversity Set, profiling panel (AID 1174). Note: test concentration not given here. Conditions: higher = more signal, called active from +8 up or from −8 down.
For test [14], the target named is Dihydroorotate dehydrogenase (quinone), mitochondrial (Plasmodium falciparum (isolate 3D7)) (UniProt Q08210). Nature of the test: inhibition of P. falciparum DHODH – biochemical, C-terminal His tag, absorbance 600 nm, primary screen (AID 1175).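 Note: recombinant parasite enzyme with a five histidine tag at its C terminus; test concentration not given here.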 The following applies: PfDHODH enzyme, DCIP absorbance 600 nm; higher = more signal, called active from +8 up or from −8 down.
Sequence of Dihydroorotate dehydrogenase (quinone), mitochondrial (Plasmodium falciparum (isolate 3D7)) (Q08210 whole entry, looked up): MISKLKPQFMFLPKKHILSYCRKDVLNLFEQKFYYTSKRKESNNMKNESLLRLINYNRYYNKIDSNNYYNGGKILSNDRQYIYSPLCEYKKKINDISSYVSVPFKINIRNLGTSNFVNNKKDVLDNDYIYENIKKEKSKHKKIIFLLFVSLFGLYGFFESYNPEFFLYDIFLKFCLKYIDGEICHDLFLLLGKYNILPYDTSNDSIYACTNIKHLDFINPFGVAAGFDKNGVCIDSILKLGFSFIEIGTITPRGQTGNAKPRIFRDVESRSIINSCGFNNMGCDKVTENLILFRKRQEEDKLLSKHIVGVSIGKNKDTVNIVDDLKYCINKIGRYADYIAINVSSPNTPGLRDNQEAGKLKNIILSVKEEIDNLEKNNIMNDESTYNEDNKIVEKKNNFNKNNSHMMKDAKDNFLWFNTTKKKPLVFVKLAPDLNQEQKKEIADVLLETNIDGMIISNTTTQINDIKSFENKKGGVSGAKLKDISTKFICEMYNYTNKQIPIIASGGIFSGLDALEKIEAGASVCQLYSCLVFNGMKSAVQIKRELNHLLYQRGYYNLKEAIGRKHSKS

The nature of test [15]: inhibition of PAO1 biofilm formation – strain PAO1, LB-PBS medium, absorbance 600 nm, primary screen (AID 1176). Note: test concentration not given here. The following applies: P. aeruginosa PAO1 growth/biofilm, A600, 12 h; higher = more signal.
Test [16] is described as follows: growth modulation of vineyard yeast isolate – strain RM11-1a, OD600, basal, 24 h, primary screen (AID 1177).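 Note: cultures grown under basal conditions with no added stressor; test concentration not given here.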 The following applies: S. cerevisiae RM11-1a growth, OD600, 24 h; higher = more signal, called active from +8 up or from −8 down.
Test [17] can be described thus: growth of efflux-deficient E. coli DRC39 – strain DRC39, OD650, 24 h, E. coli filamentation inducers, primary screen (AID 1178).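 Note: growth measured as culture turbidity by optical density at 650 nm; test concentration not given here.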 The following applies: E. coli DRC39 acrAB, higher = more signal, called active from +8 up or from −8 down.
Test [18] in a line: growth of efflux-deficient E. coli DRC39 – strain DRC39, OD650, 48 h, E. coli filamentation inducers, primary screen (AID 1179).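 Note: screen aims at cell division blockers that make cells filament.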 Conditions: E. coli DRC39 delta-acrAB growth, higher = more signal, called active from +8 up or from −8 down.
Test [19] can be described thus: viability profiling in RPMI8226 myeloma cells – cell-based, resazurin fluorescence, basal, 24 h, PK04 Diversity Set, profiling panel (AID 1180).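 Note: RPMI8826 multiple myeloma cell line at 5000 cells per well; test concentration not given here.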 The following applies: higher = more signal.
The target in test [20] is E3 ubiquitin-protein ligase XIAP (Homo sapiens) (UniProt P98170). Nature of the test: small molecules binding XIAP protein – biophysical, small-molecule microarray, fluorescence 635 nm, primary screen (AID 1181).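 Note: score merges 667 nm emission and signal to noise over triplicate slides.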 Conditions: higher = more signal.
Sequence of E3 ubiquitin-protein ligase XIAP (Homo sapiens) (P98170 whole entry, looked up): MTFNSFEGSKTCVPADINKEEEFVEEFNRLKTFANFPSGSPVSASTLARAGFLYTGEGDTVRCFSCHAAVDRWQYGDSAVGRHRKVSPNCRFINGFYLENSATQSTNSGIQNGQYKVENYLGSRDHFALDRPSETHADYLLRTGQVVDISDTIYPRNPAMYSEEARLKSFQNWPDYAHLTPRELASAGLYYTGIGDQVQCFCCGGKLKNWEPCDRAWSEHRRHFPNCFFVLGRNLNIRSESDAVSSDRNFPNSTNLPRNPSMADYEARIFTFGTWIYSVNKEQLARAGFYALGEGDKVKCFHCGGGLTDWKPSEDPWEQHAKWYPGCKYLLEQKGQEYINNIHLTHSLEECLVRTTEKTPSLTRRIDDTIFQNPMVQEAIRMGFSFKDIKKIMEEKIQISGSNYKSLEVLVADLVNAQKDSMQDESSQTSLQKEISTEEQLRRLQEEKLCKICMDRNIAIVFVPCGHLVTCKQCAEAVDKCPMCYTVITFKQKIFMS

Where “and” joins values, the source holds several entries; their conditions need not be identical. Equal values may be shown once. Calls of active or inactive are those of the source. Unless noted, the rule behind the calls is not given here.

Turning to `C=CCN(Cc1ccccc1)C(=O)C(c1cccs1)N(C(=O)/C=C\C(=O)O)c1ccc(CCO)cc1` (stereo not given), the z-score in [1] is -0.636 and -0.0917; in test [2], 0.0605 and -0.16; in test [3], 0.391 and 0.373; in [4], 1.49 and 1.81; in [5] it was 0.586 and 0.894; in test [6], 1.26 and 0.706. For the same molecule, the z-score in [7] was 0.645 (inactive) and 1.1 (inactive); in test [8] it was 0.648 and 0.272; in [9], -1.19 and -0.751; in [10], -0.29 (inactive) and -0.14 (inactive); in test [11], -0.42 and -0.633; in test [12], 0.0593 (inactive) and -0.0181 (inactive). The z-score in test [13] was -0.0351 (inactive) and -0.273 (inactive); in test [15], -0.208 (inactive) and 0.233 (inactive); in test [16], 0.374 (inactive) and 0.514 (inactive); in test [17] it was 0.866 (inactive) and 0.736 (inactive); in test [18], 0.722 (inactive) and 0.609 (inactive); in test [19], 0.565 and -0.122. Besides, the composite z-score in [14] is -0.866 (inactive) and -0.0473 (inactive); in [20], -0.0987 and 0.035.

`CCOC(=O)CCN1C(=O)[C@H]2[C@H]3[C@H](O)[C@H](O)CC(=NNC(=O)OCC)[C@@H]3CC[C@H]2C1=O`: the z-score in test [1] is 0.241; in [2], -0.0796; in test [3] it was 0.076; in test [4] it was -0.847; in test [5], -0.314; in test [6] it was -0.566. Further, the z-score in test [7] was -0.541 (inactive); in test [8], 0.209; in test [9] it was -0.479; in test [10], -0.453 (inactive); in test [11], -0.346; in test [12], -0.762 (inactive). The z-score in [13] is -0.994 (inactive); in [15], -0.531 (inactive); in test [16], -0.382 (inactive); in test [17], 0.202 (inactive); in test [18], 0.526 (inactive); in test [19] it was -1.74. In addition, the values for the composite z-score in [14] and in test [20] were -0.31 (inactive) and 0.116, respectively.

Take `C=CCN(C(=O)C(c1cccs1)N(C(=O)/C=C\C(=O)O)c1ccc(CCO)cc1)c1ccc(OC)cc1` (stereo not given): the z-score in [1] was -0.256 and 1.54; in [2], 0.015 and -0.199; in test [3] it was 1.35 and 0.76; in test [4], 1 and -0.0823; in test [5], 1.2 and -0.0106; in [6], 0.417 and 0.583. The z-score in test [7] was 0.249 (inactive) and 1.26 (inactive); in test [8], 0.201 and 0.0752; in [9], -1.07 and 1.18; in test [10], 0.307 (inactive) and 0.0568 (inactive); in test [11] it was 0.495 and -0.158; in [12], -1.66 (inactive) and -1.5 (inactive). The z-score is 0.777 (inactive) and 0.249 (inactive) in test [13]; 0.413 (inactive) and -0.497 (inactive) in test [15]; -0.405 (inactive) and 0.127 (inactive) in test [16]; 1 (inactive) and 0.244 (inactive) in test [17]; 0.78 (inactive) and 0.864 (inactive) in test [18]; 0.32 and 0.335 in test [19]. Besides, the composite z-score in [14] is -1.09 (inactive) and -4.45 (inactive); in [20] it was 0.184 and 0.284.

`CCN1C(=O)[C@H]2[C@H]3[C@H](O)[C@H](O)CC(=NNC(=O)OCc4ccc(OC)cc4)[C@H]3CC[C@H]2C1=O`: the z-score in test [1] was 0.173; in test [2] it was -0.402; in [3] it was 1.33; in test [4], 0.436; in test [5] it was -0.261; in test [6], 0.385. The z-score in [7] was -0.596 (inactive); in test [8] it was -0.236; in test [9], -0.00926; in test [10] it was -0.947 (inactive); in test [11] it was -1.02; in test [12], 0.199 (inactive). Besides, the z-score was -2.24 (inactive) in test [13]; -0.273 (inactive) in test [15]; 0.632 (inactive) in [16]; -0.0482 (inactive) in [17]; 0.559 (inactive) in test [18]; -1.38 in [19]. Moreover, the composite z-score in [14] was -0.223 (inactive); in test [20] it was 0.0322.

Consider `C=CCN(C(=O)C1N(CCCCCCO)C(=O)C2C(C(=O)O)C3C=CC21O3)c1ccc(OC)cc1` (stereo not given), for which the z-score in [1] was 1.37 and 0.282; in test [2] it was 0.743 and -0.0063; in [3], -0.46 and 0.428; in test [4], 0.315 and -1.1; in test [5] it was 0.432 and 0.269; in test [6] it was 0.113 and -0.546. Also, the z-score in test [7] is 0.74 (inactive) and 0.861 (inactive); in [8], -0.875 and -0.0778; in test [9], 1.02 and 1.2; in test [10], 1.09 (inactive) and 0.416 (inactive); in [11], 0.831 and 0.525; in [12] it was -2.35 (inactive) and -2.45 (inactive). In addition, the z-score was 1.04 (inactive) and -0.294 (inactive) in [13]; -0.401 (inactive) in [15]; -1.53 (inactive) and -0.292 (inactive) in [16]; 1.15 (inactive) and 0.43 (inactive) in test [17]; 1.16 (inactive) and 0.716 (inactive) in test [18]; 1.37 and 0.372 in test [19]. The composite z-score in test [14] was -1.78 (inactive) and -2.48 (inactive); in test [20], -0.0492 and 0.0972.

Regarding `C=C[C@@H](OC)[C@H](O)c1ccc(OC)c(O)c1`, the z-score in test [1] was -0.72 and 0.387; in test [2] it was 1.21 and 1.57; in test [3], -1.02 and 0.209; in [4], -1.16 and 0.905; in [5], -1.3 and 0.14; in test [6] it was -0.782 and 0.179. The z-score in [7] is -1.44 (inactive) and 0.912 (inactive); in [8], -0.205 and -0.346; in test [9] it was -0.297 and 1; in test [10], -0.693 (inactive) and 0.835 (inactive); in test [11] it was -0.246 and 0.49; in [12], -1.28 (inactive) and -1.67 (inactive). Further, the z-score was -0.72 (inactive) and 0.989 (inactive) in test [13]; 0.152 (inactive) in test [15]; 0.119 (inactive) and -1.5 (inactive) in test [16]; -0.0985 (inactive) and 1.78 (inactive) in test [17]; -0.489 (inactive) and 1.38 (inactive) in [18]; -1.04 and 0.51 in [19]. The composite z-score is 0.229 (inactive) and -0.344 (inactive) in test [14]; -0.319 and -0.148 in [20].

Values taken from PubChem BioAssay.
